The chains are these.
T1: UNK ZnF1-6 (called full-length) (human, UniProt Q9C0B0 30-357)
T1 sequence: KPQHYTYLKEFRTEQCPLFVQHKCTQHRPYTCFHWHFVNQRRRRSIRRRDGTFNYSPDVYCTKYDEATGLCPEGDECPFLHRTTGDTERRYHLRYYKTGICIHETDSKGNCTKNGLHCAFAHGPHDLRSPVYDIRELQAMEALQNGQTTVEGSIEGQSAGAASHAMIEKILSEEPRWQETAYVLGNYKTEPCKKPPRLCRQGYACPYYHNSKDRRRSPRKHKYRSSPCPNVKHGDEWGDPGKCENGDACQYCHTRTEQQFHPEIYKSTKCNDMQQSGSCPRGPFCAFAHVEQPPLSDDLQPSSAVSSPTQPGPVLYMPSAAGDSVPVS

B1: ENSG00000136451:be:win_3701|3pUTR|ENSG00000136451|bound_else_gene|NA|bound_elsewhere_windowed (ssRNA)
RNA: GGGAGUUCUACAGUCCGACGAUCUCUCUGGUGGGCUGGCAGUCAUAAUUCACAAUUCAGACAGCCCAGGCUUCCUCCACAGUGGUCCAAGGAGCAGUCCUCAGUGGGGGCAGGUGUGGGCCCUACCCCUAAGCUAGAAUGUGGCAACAGAGGAUUGAGCAUCA
B2: ENSG00000107863:be:win_451|CDS|ENSG00000107863|bound_else_gene|NA|bound_elsewhere_windowed (ssRNA)
RNA: GGGAGUUCUACAGUCCGACGAUCUUGGAACUUAGUGUUAUGCCAAAAGAUGAAGACAUUCUCCAAGUGCUACAGUUUACAAAGGAUGUCACAGCACUGGCAUAUUCUCAAGAUGCCUACCUGAAAGGCAACGAAGCUUAUAGCCAACAGAGGAUUGAGCAUCA
B3: chr9:96387934:96388035:-|3pUTR|ENSG00000165244|msi1|total|mutant (ssRNA)
RNA: GGGAGUUCUACAGUCCGACGAUCAAUAUUUUGUAAAUAUGGACUGCACAGUACAGGGCCGAAAACUACAUAUUGUGGGAAGCCCGAUUUUGCAAGUUUAAUGCAUUCAUUGGAAGCAGUUCUCACAGGAAGCACUUUCUGAAUCAACAGAGGAUUGAGCAUCA
B4: chr20:32237940:32238012:+|3pUTR|ENSG00000101346|msi1_unk|FALSE|overlapping (ssRNA)
RNA: GGGAGUUCUACAGUCCGACGAUCUUUCAAAGAUACAAAUAUUUACAUAGUUUUAAUCAUGUAAUAUAUACAAUUUAAUGUCCUAGUGUUUUACUUAAUAGUGUAUCAUGUUUUCCCUGUUGGUAUGUAGCCUGGAUAAAUGCUCAACAGAGGAUUGAGCAUCA
B5: chr17:3662948:3663056:-|3pUTR|ENSG00000213977|unk|total|mutant (ssRNA)
RNA: GGGAGUUCUACAGUCCGACGAUCAGUUUGAUACAAAAUGUUUUUAUCGUACUCUUUGGAGAUGCCCAUUCUACUUUUGAAUUCCGCUUUUACUAAUUCGCAUCUGGAAGCUCAGCAAGUGCACAAGCCUUACUUUGGUUACCGCAACAGAGGAUUGAGCAUCA
B6: chr5:76617584:76618642:-|CDS|ENSG00000164220|control|control|control (ssRNA)
RNA: GGGAGUUCUACAGUCCGACGAUCUGAUGGCUUAUAUUUUAUAUAUCUCAUAGCUUUGUGCCUGGGUAGUCUUAAUAGUUGCUUAGAUCCAUUCCUUUAUUUUCUCAUGUCAAAAACCAGAAAUCACUCCACUGCUUACCUUACCAACAGAGGAUUGAGCAUCA
B7: chr4:168927217:168927233:+|3pUTR|ENSG00000129116|msi1_unk|total|mutant (ssRNA)
RNA: GGGAGUUCUACAGUCCGACGAUCAACCACCCAAAUGACCAAGGCAUAUACCGUAUUUGGAGGAAUCAGGGGUUUGGAAGGAGCCGGGAGGAGAAUGAAGGAAAAUGCAACCAGCAUGAUUACCGUGUGUUCAUUCCGAUAAAACAACAGAGGAUUGAGCAUCA
B8: ENSG00000198589:be:win_7401|CDS|ENSG00000198589|bound_else_gene|NA|bound_elsewhere_windowed (ssRNA)
RNA: GGGAGUUCUACAGUCCGACGAUCUUCUCAACUACUCAUAGAGCCCCAUCCUCCCAGAGGUUCUGCCAUGCAAGUGAGUCCAUUGAUGUUCACAGACAAAGCCCAGCAGGAUGUUAUCAUGGUCCUCAAGUUUCCCUCCAACUCCAACAGAGGAUUGAGCAUCA
B9: chr5:128187618:128187661:+|3pUTR|ENSG00000064651|msi1_unk|total|mutant (ssRNA)
RNA: GGGAGUUCUACAGUCCGACGAUCUCCUUUAUAAGUCAUUAAAAUAAUGUUUCAUCAAAUGGUUAAAUGGACCACUGGUUUCUCCGAGAAAUGUUUUCCGGCUUAAUUCAUUCAAUUGUCAAGUACACUCCGUCUUAAUACACUCAACAGAGGAUUGAGCAUCA
B10: chr1:159061598:159062691:-|three_prime_utr|ENSG00000163568|control|control|control (ssRNA)
RNA: GGGAGUUCUACAGUCCGACGAUCUCAAUCAGAUUGUAAGUUACCUGAAAGCUGCAGUUCACAGGCUCCUCUCUCCACCAAAUUAGGAUAGAAUAAUUGCUGGAUAAACAAAUUCAGAAUAUCAACAGAUGAUCACAAUAAACACAACAGAGGAUUGAGCAUCA
B11: chr10:95606323:95606429:-|3pUTR|ENSG00000059573|unk|total|mutant (ssRNA)
RNA: GGGAGUUCUACAGUCCGACGAUCCCAUGGCUGCUUUGUGUCACCUCAGUGACUUACAGUCCCCCUUGGCAUUCCGUUGGUACCCGAGCCAGUCAUCCUUAACAAAUCUUUUCACAUUUUAUUUCUUUCACAUGCCGUCAUCUUCAACAGAGGAUUGAGCAUCA
B12: chr10:95606323:95606429:-|3pUTR|ENSG00000059573|unk|FALSE|bound_elsewhere (ssRNA)
RNA: B11 RNA with C73U, C74A, C83U, C84A, C134U, C135A
B13: chrX:107070192:107070425:-|CDS|ENSG00000089682|control|control|control (ssRNA)
RNA: GGGAGUUCUACAGUCCGACGAUCCGUUCUAGGAGCCAAAUGGCAGAAAAGGACUGGGAGGACCUCAACAUUUAGUAUUCUCUUAGUUUCCUUGCUUUCAGAAACAGUGUUCACAUCUUCAGCCAUGUAUGGCAUUCCCCAUCUCAACAGAGGAUUGAGCAUCA
B14: chr14:106116634:106116941:-|CDS|ENSG00000211941|control|control|control (ssRNA)
RNA: GGGAGUUCUACAGUCCGACGAUCUGGAUCCGCCAGGCUCCAGGGAAGGGGCUGGAGUGGGUUUCAUACAUUAGUAGUAGUAGUAGUUACACAAACUACGCAGACUCUGUGAAGGGCCGAUUCACCAUCUCCAGAGACAACGCCCAACAGAGGAUUGAGCAUCA

Positions count from the first letter of the chain named. Over roughly 5,800 sequences, “enrichment r” has its median near 0.68; the highest 2% begin near 11. What follows is part of a selection rich in the highest values, with near analogues and random picks from the rest.

The test concerns the target T1, UNK ZnF1-6 (called full-length). Description: nsRBNS (natural sequence RNA bind-n-seq); RBNS binding buffer (assumed for nsRBNS): 25 mM Tris pH 7.5, 150 mM KCl, 3 mM MgCl2, 0.01% Triton X-100, 500 ug/ml BSA, 20 U/ml SUPERase-In, 4 C; UNK is unkempt and MSI1 is Musashi-1; names of the RNAs are library labels; protein concentration not given here; high values mean tight binding.
B1 gave a binding signal of 0.776 enrichment R. For B2 the value was 0.399 enrichment R; for B3, 0.299 enrichment R. For B4 the value was 4.06 enrichment R. Under B5 stands 0.437 enrichment R; under B6, 4.63 enrichment R; under B7, 0.58 enrichment R. With B8, the binding signal was 0.555 enrichment R. For B9 the value was 0.678 enrichment R; for B10, 1.86 enrichment R. The molecule B11 had a binding signal of 6.24 enrichment R. For B12 the value was 15.5 enrichment R; for B13, 3.69 enrichment R; for B14, 1.12 enrichment R.

These data come from article PMC12136788.
